# Assays:
# Assay in all cases: yeast three-hybrid, YBZ-1, SC-Leu-His + 0.5 mM 3-AT, 4 days
# Details in all cases: tags: N-Gal4 AD-HA kept; label: inside an RPR1-promoter hybrid RNA with tandem MS2 sites; ssRNA
# PUM1 PUF domain R5-KQW = PUM1 PUF domain R5-KQW (Homo sapiens, UniProt Q14671 828-1176, C1007K;R1008Q;Q1011W)
# Procedure, shortened: (§1)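 Pumilio-1 PUF domain libraries, randomized at the three base-contacting residues of each repeat, were co-expressed with matching RNA elements from a centromeric plasmid in strain YBZ-1, which carries a LexA–MS2 coat fusion and a HIS3 reporter. Transformants grew for four days on SC-Leu (input) or on SC-Leu-His + 0.5 mM 3-AT (selection), and the repeat regions were PCR-amplified and Illumina-sequenced. The interaction score is the log change in variant frequency from input to selection. That logarithm is base 2, with a pseudocount of 1 where a variant was absent.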
# PUM1 PUF domain R5-WWQ = PUM1 PUF domain R5-WWQ (Homo sapiens, UniProt Q14671 828-1176, C1007W;R1008W)
# Procedure, shortened: as §1
# PUM1 PUF domain R5-QAR = PUM1 PUF domain R5-QAR (Homo sapiens, UniProt Q14671 828-1176, C1007Q;R1008A;Q1011R)
# Procedure, shortened: as §1
# PUM1 PUF domain R6-QWL = biological target: T1, PUM1 PUF domain R6-QWL (Homo sapiens, UniProt Q14671 828-1176, N1043Q;Y1044W;Q1047L)
# T1 sequence: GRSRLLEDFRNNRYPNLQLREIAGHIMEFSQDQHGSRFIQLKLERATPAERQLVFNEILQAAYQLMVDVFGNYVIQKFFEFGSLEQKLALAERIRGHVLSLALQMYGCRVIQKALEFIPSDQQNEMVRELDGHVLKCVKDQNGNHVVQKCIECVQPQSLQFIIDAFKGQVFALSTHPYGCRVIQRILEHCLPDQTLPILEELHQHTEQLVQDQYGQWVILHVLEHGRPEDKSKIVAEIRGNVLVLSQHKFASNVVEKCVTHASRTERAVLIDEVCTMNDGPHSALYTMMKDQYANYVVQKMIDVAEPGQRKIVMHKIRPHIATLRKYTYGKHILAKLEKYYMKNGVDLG
# Procedure, shortened: as §1
# PUM1 PUF domain R5-PHR = PUM1 PUF domain R5-PHR (Homo sapiens, UniProt Q14671 828-1176, C1007P;R1008H;Q1011R)
# Procedure, shortened: as §1
# PUM1 PUF domain R4-RMS = PUM1 PUF domain R4-RMS (Homo sapiens, UniProt Q14671 828-1176, N971R;H972M;Q975S)
# Procedure, shortened: as §1
# PUM1 PUF domain R8-GWH = PUM1 PUF domain R8-GWH (Homo sapiens, UniProt Q14671 828-1176, N1122G;Y1123W;Q1126H)
# Procedure, shortened: as §1
# PUM1 PUF domain R2-RKQ = PUM1 PUF domain R2-RKQ (Homo sapiens, UniProt Q14671 828-1176, N899R;Y900K)
# Procedure, shortened: as §1
# PUM1 PUF domain R5-EWD = PUM1 PUF domain R5-EWD (Homo sapiens, UniProt Q14671 828-1176, C1007E;R1008W;Q1011D)
# Procedure, shortened: as §1
# PUM1 PUF domain R1-KWV = PUM1 PUF domain R1-KWV (Homo sapiens, UniProt Q14671 828-1176, S863K;R864W;Q867V)
# Procedure, shortened: as §1
sequence,measurement,setting,value
GGCUAGAACUAGUGGAUCCCCCGGCGCCCGGCGGCUCGAGCCCGGGUAAGUGUUAAUAGUCUGCAUGCCGCCGGGCGCCAUGCCUGCAGGUCGACUCUAGAAAACAUG,binding signal,PUM1 PUF domain R5-KQW,2.43 log2 enrichment (interaction score)
same,binding signal,PUM1 PUF domain R5-WWQ,2.93 log2 enrichment (interaction score)
same,binding signal,PUM1 PUF domain R5-QAR,3.17 log2 enrichment (interaction score)
GGCUAGAACUAGUGGAUCCCCCGGCGCCCGGCGGCUCGAGCCCGGGUAAGUGUCAAUAGUCUGCAUGCCGCCGGGCGCCAUGCCUGCAGGUCGACUCUAGAAAACAUG,binding signal,PUM1 PUF domain R5-KQW,4.59 log2 enrichment (interaction score)
same,binding signal,PUM1 PUF domain R5-QAR,4.51 log2 enrichment (interaction score)
GGCUAGAACUAGUGGAUCCCCCGGCGCCCGGCGGCUCGAGCCCGGGUAAGUGAAAAUAGUCUGCAUGCCGCCGGGCGCCAUGCCUGCAGGUCGACUCUAGAAAACAUG,binding signal,PUM1 PUF domain R6-QWL,4.43 log2 enrichment (interaction score)
GGCUAGAACUAGUGGAUCCCCCGGCGCCCGGCGGCUCGAGCCCGGGUAAGUGUAAAUAGUCUGCAUGCCGCCGGGCGCCAUGCCUGCAGGUCGACUCUAGAAAACAUG,binding signal,PUM1 PUF domain R5-PHR,2.42 log2 enrichment (interaction score)
same,binding signal,PUM1 PUF domain R4-RMS,4.65 log2 enrichment (interaction score)
GGCUAGAACUAGUGGAUCCCCCGGCGCCCGGCGGCUCGAGCCCGGGUAAGCGUAAAUAGUCUGCAUGCCGCCGGGCGCCAUGCCUGCAGGUCGACUCUAGAAAACAUG,binding signal,PUM1 PUF domain R8-GWH,3.5 log2 enrichment (interaction score)
GGCUAGAACUAGUGGAUCCCCCGGCGCCCGGCGGCUCGAGCCCGGGUAAGUGUAAAGAGUCUGCAUGCCGCCGGGCGCCAUGCCUGCAGGUCGACUCUAGAAAACAUG,binding signal,PUM1 PUF domain R2-RKQ,2.92 log2 enrichment (interaction score)
GGCUAGAACUAGUGGAUCCCCCGGCGCCCGGCGGCUCGAGCCCGGGUAAGUGUGAAUAGUCUGCAUGCCGCCGGGCGCCAUGCCUGCAGGUCGACUCUAGAAAACAUG,binding signal,PUM1 PUF domain R5-WWQ,2.01 log2 enrichment (interaction score)
same,binding signal,PUM1 PUF domain R5-EWD,2.28 log2 enrichment (interaction score)
GGCUAGAACUAGUGGAUCCCCCGGCGCCCGGCGGCUCGAGCCCGGGUAAGUGUAAAUCGUCUGCAUGCCGCCGGGCGCCAUGCCUGCAGGUCGACUCUAGAAAACAUG,binding signal,PUM1 PUF domain R1-KWV,5.68 log2 enrichment (interaction score)
GGCUAGAACUAGUGGAUCCCCCGGCGCCCGGCGGCUCGAGCCCGGGUAAGUGUAAAUGGUCUGCAUGCCGCCGGGCGCCAUGCCUGCAGGUCGACUCUAGAAAACAUG,binding signal,PUM1 PUF domain R1-KWV,0.79 log2 enrichment (interaction score)

# Reference: publication PMC8384837, “Expanding the binding specificity for RNA recognition by a PUF domain”
